Sampled rows, rich in hits. Any-hit rate of the full collection: about 21%.
NS1 inh: inhibitors of influenza NS1 protein function | AID 2326 | 0.4% of 270,000 active | Potency, µM (series often up to 46.1 µM), for the others: at the highest dose activity, positive = more growth; also: potency is read from the fitted curve at half-maximal effect; actives are rising curves; nearly all actives have a fitted effect of over 50% in size
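Growth recovery, yeast-based: influenza A NS1 expressed in S. cerevisiae causes slow growth, and suppressors are detected by OD600. The parent strain without NS1 is used as positive control.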
Pf growth 96h: inhibits malaria parasite growth, 96 h | P. falciparum luciferase reporter growth, 96 h | Potency, µM (highest dose often 28.7 µM), for inactives: top-dose activity change, negative = inhibition, usual class: inhibitors | 6.9% of 320,000 active; active = well fitted inhibition curve with a large enough effect; inconclusive = small, poorly fitted or top-dose-only effect, or another doubt; inactive = no such curve, though single readings can be large or run the other way; also: potency is read from the fitted curve at half-maximal effect; % is scaled to controls: 0 for no effect and ±100 for the full control effect
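96 h incubation, 37 C, 5% CO2, of luciferase-reporter P. falciparum-infected RBCs (2% hematocrit, 0.05% parasitemia final) with test compounds; endpoint luminescence.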
SARS PLpro yeast: blocks SARS-CoV papain-like protease in a yeast assay | S. cerevisiae expressing SARS-CoV PLpro, growth rescue | Potency, µM (titrated, usually from 32.9 µM), inactives show at the top dose activity, positive = growth rescue, usual class: activators | 0.19% of 330,000 active | AID 485353; also: potency is read from the fitted curve at half-maximal effect; 0% is about no effect; nearly all actives have a fitted effect of over 55% in size
Cycloheximide cs: counter-screen for Shiga toxin inhibitors: cycloheximide protein synthesis inhibition; cell reporter, cycloheximide protein synthesis inhibition counterscreen; max response, %; 12% of 300,000 active; in the data active = max response mostly above about 13%, no sharp cut-off; inactive = mostly below about 14%; also: read at 38.3 µM for the half of the compounds with a filed dose; 0% is about no effect
Shiga toxin inh: blocks Shiga toxin action in Vero cells. Vero cells, Shiga toxin protein synthesis inhibition reporter. inhibition, % at 38.7 µM. 9.2% of 290,000 active. AID 2315; in the data active = inhibition mostly above about 28%, no sharp cut-off; inactive = mostly below about 43%; also: 0% is about no effect
Pf growth 48h: P. falciparum growth inhibition at 48 hours (one generation); Potency, µM (highest dose often 28.7 µM), for the others: top-dose activity change, negative = inhibition, usual class: inhibitors; 5.9% of 310,000 active; P. falciparum luciferase growth in erythrocytes, 48 h; AID 504832; active = well fitted inhibition curve with a large enough effect; inconclusive = small, poorly fitted or top-dose-only effect, or another doubt; inactive = no such curve, though single readings can be large or run the other way; also: potency is read from the fitted curve at half-maximal effect; % is scaled to controls: 0 for no effect and ±100 for the full control effect
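Erythrocytes infected with P. falciparum carrying an integrated firefly luciferase reporter (2% hematocrit, 0.1% parasitemia final) were exposed to compounds in RPMI 1640 with 0.5% Albumax at 37 C, 5% CO2. Growth inhibition was scored as reduced luminescence.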
Starred values were filed as active, the others as inactive; ? = inconclusive; nt = no result given; [ ] = dose if it differs, or a comment. Unless noted, calls follow the shape of the full dose curve.

SMILES	NS1 inh	Pf growth 96h	SARS PLpro yeast	Cycloheximide cs	Shiga toxin inh	Pf growth 48h
Cc1occc1-c1nnc(SCC(=O)Nc2ccc(F)cc2)n1C	6%	4%	2%	2	-6	?
O=C(Nc1ccncc1)c1ccc(C(=O)Nc2ccncc2)cc1	nt	73%	-1%	-1	-9	-12%
COC(=O)c1ccc(/C=N/Nc2nc(-c3ccc(C)cc3)cs2)cc1	-19%	54%	29%	-2	2	0%
O=C(NCCOc1ccccc1)C1CCCCC1	nt	?	10%	29*	72*	103%
CCOC(=O)C1(CCc2ccccc2)CCN(Cc2cc(OC)c(OC)cc2OC)CC1	-7%	-7%	-3%	-2	-21	?
O=C1C2=C(Nc3ccccc3SC2c2ccco2)c2ccccc21 (stereo not given)	-55%	6%	-14%	33*	78*	0.33µM*
COc1ccc(-c2cc(=O)oc3cc(OC(C)C(=O)NC4CC4)ccc23)cc1 (stereo not given)	-2%	2.9µM*	4%	-2	9	?
COc1cccc(C(=O)Nc2nc(-c3ccc(S(=O)(=O)N4CCOCC4)cc3)cs2)c1	-2%	2%	?	4	-2	12µM*
COc1cccc(CSc2nnc(C(F)(F)F)n2Cc2ccc(F)cc2)c1	-20%	?	-6%	9	12	8%
COc1ccccc1NC(=O)c1cc2ccccc2o1	-13%	5.2µM*	-18%	39*	64*	122%
C[C@@]12CCC=C[C@H]1[C@H](c1ccc(C(F)(F)F)cc1)N(Cc1ccccc1)C2=O	-56%	10µM*	-17%	-4	-3	?
COc1cc2oc(=O)ccc2cc1-c1c(OC)ccc2ccc(=O)oc12	nt	nt	2%	nt	nt	nt
Cc1c(Br)c([N+](=O)[O-])nn1C(C)C(=O)Nc1ccc2c(c1)OCO2 (stereo not given)	1%	?	1%	13	34	?
O=C(C1CCCO1)N1CCc2ccccc21 (stereo not given)	-1%	?	3%	11	-4	-1%
COc1ccc(NC(=O)C2CCCN(S(=O)(=O)c3ccc4c(c3)CCCN4C(C)=O)C2)cc1 (stereo not given)	-5%	-22%	-1%	4	-1	12µM*
Cn1c(=S)n(/N=C/c2cccs2)c2ccccc21	-6%	33%	0%	25*	46*	36%
O=C(COC(=O)Cn1nnc(-c2ccccc2)n1)Nc1cc(F)ccc1F	nt	nt	-3%	nt	nt	nt
S=C(Nc1ccccc1)Nc1ccc(Cl)cn1	-4%	27%	4%	25*	57	39%
COc1ccccc1-n1cnc2cc(NCc3cccs3)ccc21	-54%	nt	-14%	23*	44*	-17%
O=C1CC(N(CCc2ccccc2)C(=S)Nc2ccccc2)C(=O)N1c1ccc(F)cc1 (stereo not given)	7%	?	-2%	-2	26	?
c1ccc2cc(OCCCn3ccnc3)ccc2c1	-4%	?	-5%	17*	17	?
Nc1ccc2nc(-c3ccc(-c4nc5ccc(N)cc5[nH]4)cc3)[nH]c2c1	-44%	2.3µM*	-1%	-3	33	12µM*
N#CCCN(C(=O)COC(=O)CCNS(=O)(=O)c1ccccc1)c1ccccc1	nt	7%	17%	nt	nt	12%
O=c1c(Cc2ccc(F)cc2)c(O)ccn1Cc1cccc(Cl)c1	-3%	13µM*	8%	-1	-6	12µM*
CCOc1ccc(C(=O)NC(=S)Nc2cccnc2)cc1	6%	2%	18%	30*	0	89%
SMILES	NS1 inh	Pf growth 96h	SARS PLpro yeast	Cycloheximide cs	Shiga toxin inh	Pf growth 48h
C/C(=N\NC(=S)Nc1ccc(C(C)C)cc1)c1ccc2c(c1)OCO2	nt	?	0%	11	35*	-7%
Cc1ccccc1C(C)NC(=O)COC(=O)Cn1cc(C(F)(F)F)ccc1=O (stereo not given)	nt	-5%	-12%	nt	nt	-1%
Cc1cc(-c2cc(C(=O)NCc3ccccc3)on2)nc(S(C)(=O)=O)n1	10%	?	0%	-3	-9	?
Cc1[nH]n(-c2ccccc2)c(=O)c1N=Nc1ccc(F)cc1	-8%	65%	0%	13*	31	12%[0.00184 µM]
CC1CCCCN1C(=S)NCc1ccco1 (stereo not given)	nt	-2%	0%	0	-12	-4%
CCC(C)C(NC(=O)OC(C)(C)C)C(=O)NC1COC2CC(n3cc(F)c(=O)[nH]c3=O)OC12 (stereo not given)	nt	nt	nt	-1	6	nt
COc1ccc(/C=C/C(=O)NCC(c2ccc(F)cc2)N2CCOCC2)cc1OC (stereo not given)	-30%	?	6%	5	-3	8.3µM*
C=C1CCC2C(C)(C)[C@H](O)CC[C@@]2(C)[C@@H]1COc1cc(=O)oc2ccccc12 (stereo not given in full)	-1%	15µM*	-6%	-5	-4	?
O=C(c1ccc(Br)o1)N1CCc2ccccc21	-5%	262%	-3%	44*	87*	361%
c1ccc(-c2nc3ccccn3c2NC2CCCC2)nc1	-54%	19%	-6%	27	16	10µM*
CCCc1cc(=O)oc2c3c(cc(OCC(=O)NCC4CCC(C(=O)O)CC4)c12)OC(C)(C)CC3 (stereo not given)	9%	1.3µM*	7%	6	-1	?
Cn1c(=O)[nH]c(=O)c2c1nc(SCC(O)CO)n2Cc1ccccc1Cl (stereo not given)	7%	9%	1%	-2	-3	-18%
CC(C)[C@H](NC(=O)c1ccccc1)C(=O)OCc1nnc(-c2ccccc2)o1	nt	10%	-2%	13	24	23%
Cc1c(Br)cccc1NC(=O)c1sccc1-n1cccc1	-6%	?	?	13	-12	nt
C/C(=N\Nc1c(Cl)c(Cl)nc(C(=O)O)c1Cl)c1ccc(O)cc1	24%	49%	-2%	-1	-5	7%
CCc1c(C(=O)Nc2ccc(C)c(C)c2)[nH]c(C)c1C(C)=O	-5%	3%	-7%	40*	84*	-10%
CCN(CC)c1ccc(S(=O)(=O)N2CCOCC2)cc1NC(=O)CNCc1ccccc1	-6%	?	1%	0	-6	?
CC(C)C(=O)NCc1cc(-c2ccccc2)no1	3%	5.2µM*	-1%	-4	-12	-41%[5.75 µM]
CC(C)Cc1csc(NC(=O)c2ccc(Cl)cc2)c1C(=O)O	-11%	-14%	-66%	-2	-6	-1%
O=S(=O)(NCCc1ccccc1)c1ccc(F)cc1	27%	-7%	-3%	-2	14	19%

Screening data: PubChem BioAssay, National Center for Advancing Translational Sciences (NCATS)
